Data reported in PubChem BioAssay.
Active and inactive are the calls of the source. Unless noted, no rule for the calls is given here.

Experiments:
[1] = HepG2 liver cancer cell viability effects, profiling panel, resazurin fluorescence, 24 h, PK04 Diversity Set (AID 1172); conditions: higher = more signal
[2] = basal S. cerevisiae growth modulation, no modifier, primary screen, OD600, strain BY4716, 24 h, basal condition (AID 1173); conditions: OD600, 24 h, higher = more signal, called active from +8 up or from −8 down
[3] = MM1S myeloma cell viability, profiling panel, resazurin fluorescence, basal, 24 h, PK04 Diversity Set (AID 1174); conditions: higher = more signal, called active from +8 up or from −8 down;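 also: MM1S multiple myeloma cell line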
[4] = target: Dihydroorotate dehydrogenase (quinone), mitochondrial (Plasmodium falciparum (isolate 3D7)) (UniProt Q08210); assay: PfDHODH enzyme inhibitors, primary screen, biochemical, C-terminal His tag, absorbance 600 nm (AID 1175); conditions: DCIP absorbance 600 nm, higher = more signal, called active from +8 up or from −8 down;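 also: recombinant parasite enzyme with a five histidine tag at its C terminus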
Sequence of Dihydroorotate dehydrogenase (quinone), mitochondrial (Plasmodium falciparum (isolate 3D7)) (Q08210 whole entry, looked up): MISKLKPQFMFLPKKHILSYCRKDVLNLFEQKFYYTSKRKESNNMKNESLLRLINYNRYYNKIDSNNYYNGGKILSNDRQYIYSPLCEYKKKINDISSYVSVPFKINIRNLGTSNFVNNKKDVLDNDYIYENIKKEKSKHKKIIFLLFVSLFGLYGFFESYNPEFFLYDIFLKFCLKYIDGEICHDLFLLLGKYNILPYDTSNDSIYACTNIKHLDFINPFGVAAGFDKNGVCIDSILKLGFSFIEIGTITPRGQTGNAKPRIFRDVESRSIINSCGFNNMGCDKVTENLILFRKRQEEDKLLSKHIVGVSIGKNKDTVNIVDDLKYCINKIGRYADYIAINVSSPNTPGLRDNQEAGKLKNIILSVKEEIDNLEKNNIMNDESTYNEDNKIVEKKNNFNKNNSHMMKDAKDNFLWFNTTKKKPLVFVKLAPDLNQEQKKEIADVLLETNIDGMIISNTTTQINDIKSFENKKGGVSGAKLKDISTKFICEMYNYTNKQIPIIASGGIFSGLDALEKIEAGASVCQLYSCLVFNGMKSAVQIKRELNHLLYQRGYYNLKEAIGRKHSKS

[5] = P. aeruginosa biofilm formation inhibitors, primary screen, strain PAO1, LB-PBS medium, absorbance 600 nm (AID 1176); conditions: P. aeruginosa PAO1 growth/biofilm, A600, 12 h; higher = more signal
[6] = S. cerevisiae RM11-1a growth modifiers, primary screen, strain RM11-1a, OD600, basal, 24 h (AID 1177); conditions: OD600, 24 h, higher = more signal, called active from +8 up or from −8 down;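 also: cultures grown under basal conditions with no added stressor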
[7] = E. coli acrAB mutant growth effects, primary screen, E. coli filamentation inducers, strain DRC39, OD650, 24 h (AID 1178); conditions: higher = more signal, called active from +8 up or from −8 down;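 also: growth measured as culture turbidity by optical density at 650 nm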
[8] = E. coli acrAB mutant growth effects, primary screen, E. coli filamentation inducers, strain DRC39, OD650, 48 h (AID 1179);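 also: screen aims at cell division blockers that make cells filament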; conditions: E. coli DRC39 delta-acrAB growth, higher = more signal, called active from +8 up or from −8 down
[9] = RPMI8226 myeloma cell viability, profiling panel, resazurin fluorescence, basal, 24 h, PK04 Diversity Set (AID 1180); conditions: higher = more signal;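 also: RPMI8826 multiple myeloma cell line at 5000 cells per well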
[10] = target: E3 ubiquitin-protein ligase XIAP (Homo sapiens) (UniProt P98170); assay: XIAP binders, primary screen, biophysical, small-molecule microarray, fluorescence 635 nm (AID 1181); conditions: small-molecule microarray binding, higher = more signal;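 also: score merges 667 nm emission and signal to noise over triplicate slides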
Sequence of E3 ubiquitin-protein ligase XIAP (Homo sapiens) (P98170 whole entry, looked up): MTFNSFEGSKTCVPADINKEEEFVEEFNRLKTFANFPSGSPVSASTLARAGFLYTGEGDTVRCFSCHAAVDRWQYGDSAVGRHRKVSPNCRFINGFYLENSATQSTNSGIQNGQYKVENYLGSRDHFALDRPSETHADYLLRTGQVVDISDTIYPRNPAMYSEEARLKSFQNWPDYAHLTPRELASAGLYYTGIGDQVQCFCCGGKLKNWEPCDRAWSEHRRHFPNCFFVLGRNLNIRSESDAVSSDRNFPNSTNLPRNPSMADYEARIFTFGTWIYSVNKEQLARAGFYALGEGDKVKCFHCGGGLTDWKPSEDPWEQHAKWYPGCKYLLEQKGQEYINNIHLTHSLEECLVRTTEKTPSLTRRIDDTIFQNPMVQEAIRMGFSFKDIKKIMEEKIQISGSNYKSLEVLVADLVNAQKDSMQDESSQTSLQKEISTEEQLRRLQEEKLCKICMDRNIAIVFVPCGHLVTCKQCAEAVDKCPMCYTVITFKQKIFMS

[11] = tested on: XIP peptide (Xip251-270) binding; assay: small-molecule binders of XIP peptide, primary screen, biochemical, small-molecule microarray, fluorescence 635/667 nm, 0.1 µg/mL protein (AID 1182); conditions: fluorescent protein binding, 635 nm, higher = more signal, called active from +8 up or from −8 down
[12] = tested on: XIP peptide (Xip251-270); assay: small-molecule binders of XIP peptide, primary screen, biochemical, small-molecule microarray, fluorescence 635/667 nm, 0.5 µg/mL protein (AID 1183); conditions: small-molecule microarray binding, fluorescence 635 nm; higher = more signal
[13] = Plasmodium falciparum growth inhibition, primary screen, strain 3D7, DAPI fluorescence, 100 nL (AID 1184);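 also: parasites grown inside human red blood cells in medium with human serum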; conditions: P. falciparum 3D7 growth, 3 d, higher = more signal
[14] = target: Homeobox protein Hox-A13 (Mus musculus) (UniProt Q62424); assay: inhibitors of HoxA13-DNA binding, primary screen, biochemical, fluorescence polarization, labeled oligonucleotide (AID 1185); conditions: 15 min, higher = more signal, called active from +8 up or from −8 down
Sequence of Homeobox protein Hox-A13 (Mus musculus) (Q62424 whole entry, looked up): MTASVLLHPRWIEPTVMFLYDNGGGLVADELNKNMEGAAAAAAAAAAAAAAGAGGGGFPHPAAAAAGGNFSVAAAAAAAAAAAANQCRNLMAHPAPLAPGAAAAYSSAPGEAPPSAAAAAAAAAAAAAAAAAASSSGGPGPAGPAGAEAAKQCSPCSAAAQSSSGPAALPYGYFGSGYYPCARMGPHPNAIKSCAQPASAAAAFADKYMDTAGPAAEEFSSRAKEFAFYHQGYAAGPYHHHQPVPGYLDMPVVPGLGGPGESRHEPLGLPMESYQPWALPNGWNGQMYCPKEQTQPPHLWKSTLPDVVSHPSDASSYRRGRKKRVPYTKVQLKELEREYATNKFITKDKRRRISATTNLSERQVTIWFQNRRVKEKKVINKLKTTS

[15] = inhibitors of hydroxyurea-induced Chk1 phosphorylation, primary screen, imaging, HeLa, phospho-Chk1 antibody, percent positive cells (AID 1186); conditions: hydroxyurea-induced phospho-Chk1 immunofluorescence imaging, higher = more signal
[16] = inhibitors of hydroxyurea-induced Chk1 phosphorylation, primary screen, imaging, HeLa, phospho-Chk1 nuclear intensity (AID 1187); conditions: hydroxyurea-induced phospho-Chk1 immunofluorescence imaging, higher = more signal

| Structure (SMILES) | z-score [1] | z-score [2] | z-score [3] | composite z-score [4] | z-score [5] | z-score [6] | z-score [7] | z-score [8] | z-score [9] | composite z-score [10] | composite z-score [11] | composite z-score [12] | z-score [13] | z-score [14] | z-score [15] | z-score [16] |
| --- | --- | --- | --- | --- | --- | --- | --- | --- | --- | --- | --- | --- | --- | --- | --- | --- |
| COC(=O)C/C=C/C[C@]1(O)C(=O)N(C)c2ccccc21 | 0.197 | -1.81 (inactive) | 0.913 (inactive) | -0.429 (inactive) | 0.732 (inactive) | -2.6 (inactive) | 2.38 (inactive) | 0.875 (inactive) | 0.547 | -0.0861 | 0.0625 (inactive) | 0.804 | -0.306 | -1.32 (inactive) | -0.866 (inactive) | -0.467 (inactive) |
| [N-]=[N+]=Nc1ccccc1C[C@]1(C(=O)NCC(O)CO)COC(c2ccc(OCCCO)cc2)=N1 (some centres undefined) | 0.586 | -0.226 (inactive) | 0.303 (inactive) | 1 (inactive) | 1.19 (inactive) | 1.73 (inactive) | 0.87 (inactive) | -0.155 (inactive) | 0.747 | 0.0449 | -0.0462 (inactive) | 0.106 | -1.57 | -6.04 (inactive) | 0.0856 (inactive) | 0.636 (inactive) |
| CC(c1ccccc1)C(O)C1C=CC2C(=O)N(C)C(=O)C2N1Nc1ccccc1 (centres undefined) | -0.705 | -0.0181 (inactive) | -1.27 (inactive) | -0.475 (inactive) | 0.944 (inactive) | -0.0455 (inactive) | -1.12 (inactive) | -0.374 (inactive) | -1.1 | -0.0654 | 0.255 (inactive) | 0.726 | 0.139 | -3.9 (inactive) | 0.378 (inactive) | -0.484 (inactive) |
| COC(=O)[C@@]1(Cc2ccc(OC)cc2)[C@H]2c3cc(C(=O)N4CCCC4)n(CCc4c[nH]c5ccc(O)cc45)c3C[C@H]2CN1C(=O)c1ccccc1 | -0.553 | 0.532 (inactive) | -0.56 (inactive) | -0.402 (inactive) | 0.411 (inactive) | 0.7 (inactive) | 0.23 (inactive) | 0.288 (inactive) | -0.377 | 0.0401 | 0.903 (inactive) | 0.864 | -1.44 | -4.21 (inactive) | 0.336 (inactive) | 0.258 (inactive) |
| O[C@@H](Cc1ccccc1)[C@@H](/C=C/C1CC1)N(CC#Cc1ccccc1)Cc1ccccc1Br | 1.67 | 0.365 (inactive) | 1.14 (inactive) | 0.63 (inactive) | -0.59 (inactive) | 1.43 (inactive) | -0.419 (inactive) | -0.232 (inactive) | 2.14 | 0.339 | -0.112 (inactive) | 0.13 | -2.81 | -0.167 (inactive) | -0.36 (inactive) | -0.214 (inactive) |
| Cc1ccc(S[C@]2(C(=O)NCC(F)(F)F)CC(=O)N(Cc3cc(C(F)(F)F)cc(C(F)(F)F)c3)[C@@H]2c2ccc(CO)cc2)cc1 | -0.686 | 0.438 (inactive) | -0.266 (inactive) | -13.9 (active) | 0.214 (inactive) | -0.145 (inactive) | -0.362 (inactive) | -0.615 (inactive) | -0.445 | -0.241 | -0.491 (inactive) | 0.584 | 1.2 | -1.71 (inactive) | 0.0254 (inactive) | 0.474 (inactive) |
| [N-]=[N+]=Nc1ccccc1[C@H]1OC(c2ccc(OCCCO)cc2)=N[C@@]1(Cc1ccccc1)C(=O)NCCN1CCOCC1 | -0.564 | -2.44 (inactive) | -1.5 (inactive) | 0.73 (inactive) | 0.314 (inactive) | 0.964 (inactive) | 2.03 (inactive) | 0.627 (inactive) | -1.74 | 0.643 | 0.0125 (inactive) | 0.83 | -2.18 | -2.71 (inactive) | -0.116 (inactive) | 0.205 (inactive) |
| OCCCC1=CC(c2ccc(CN3CCCC3)cc2)N(Cc2cc3c(cc2Br)OCO3)CC1 (centres undefined) | 0.195 | -0.538 (inactive) | 0.163 (inactive) | 0.198 (inactive) | 0.485 (inactive) | 0.622 (inactive) | 0.243 (inactive) | 0.149 (inactive) | -0.343 | -0.0513 | -0.265 (inactive) | -0.3 | -3.05 | -2.68 (inactive) | 0.905 (inactive) | 0.629 (inactive) |
| Cc1ccc(F)cc1S(=O)(=O)N[C@@H]1CCN(Cc2ccc(Br)cc2)C1 | -0.281 | -11.9 (active) | 0.611 (inactive) | -0.573 (inactive) | -0.73 (inactive) | -0.184 (inactive) | 1.13 (inactive) | -0.795 (inactive) | 0.264 | -0.17 | -0.238 (inactive) | -0.192 | -0.999 | -5.43 (inactive) | 0.0663 (inactive) | -0.335 (inactive) |
| COCCOC(=O)N1C(=O)[C@@]2(c3cc(C#CC4(O)CCCCCC4)ccc31)[C@H](C(=O)N1CCc3cc(OC)c(OC)cc3C1)[C@H]1C(=O)O[C@H](c3ccccc3)[C@H](c3ccccc3)N1[C@@H]2c1ccc(OCCO)cc1 | -0.614 | 1.66 (inactive) | -0.935 (inactive) | -0.494 (inactive) | 3.41 (inactive) | 2.54 (inactive) | -0.201 (inactive) | 0.389 (inactive) | -0.607 | 0.107 | 0.402 (inactive) | 0.62 | -2.25 | 2.15 (inactive) | -0.149 (inactive) | -0.247 (inactive) |
| C=CCOC(=O)[C@@]1(Cc2ccccc2)C[C@H]2CO[C@H](c3ccc(OC)cc3)N2C1=O | -0.352 | -2.69 (inactive) | 0.437 (inactive) | -0.972 (inactive) | 0.125 (inactive) | -1.1 (inactive) | -0.0115 (inactive) | -0.187 (inactive) | 0.0399 | -0.184 | -0.373 (inactive) | -0.0614 | -0.829 | -3.45 (inactive) | -0.0248 (inactive) | -0.386 (inactive) |
| N#Cc1ccc(NN2C(C(O)c3ccc(Br)cc3)C=CC3C(=O)N(c4ccccc4)C(=O)C32)cc1 (centres undefined) | -1.3 | -3.42 (inactive) | -0.299 (inactive) | -1.03 (inactive) | 0.819 (inactive) | -1.85 (inactive) | 0.527 (inactive) | 0.656 (inactive) | -0.0706 | 0.179 | 1.13 (inactive) | 0.529 | 0.401 | -3.13 (inactive) | 0.0643 (inactive) | 0.0338 (inactive) |
| CO[C@H]1O[C@H](CO)[C@@H](OC(=O)CCc2ccccc2)[C@@H]2OC(=O)[C@@H](Cc3ccccc3)C/C=C/C[C@H](Cc3ccccc3)C(=O)O[C@@H]12 | 0.195 | -0.559 (inactive) | -0.887 (inactive) | -1.53 (inactive) | -0.661 (inactive) | 0.532 (inactive) | 1.06 (inactive) | 1.79 (inactive) | 0.943 | 0.913 | -0.315 (inactive) | 0.506 | -0.655 | -3.06 (inactive) | -0.682 (inactive) | -0.379 (inactive) |
| CN(C)C(=O)[C@]1(CCC(=O)OC(C)(C)C)N=C(c2ccc(OCCCO)cc2)O[C@@H]1c1ccccc1CN=[N+]=[N-] | 1.52 | -0.756 (inactive) | 0.136 (inactive) | -0.369 (inactive) | -0.36 (inactive) | -0.0274 (inactive) | 0.0547 (inactive) | -0.0727 (inactive) | 0.471 | -0.0501 | 0.0464 (inactive) | 0.649 | -2.39 | -4.57 (inactive) | -0.165 (inactive) | 0.152 (inactive) |
| CCCCC(CC)C(O)C1C=CC2C(=O)N(c3ccccc3)C(=O)C2N1Nc1ccc(C#N)cc1 (centres undefined) | -0.0318 | -0.847 (inactive) | -0.67 (inactive) | 0.215 (inactive) | 1.7 (inactive) | 0.913 (inactive) | 0.248 (inactive) | 0.0706 (inactive) | -0.661 | 0.212 | 0.742 (inactive) | 0.784 | 0.128 | -1.83 (inactive) | -0.185 (inactive) | -0.153 (inactive) |
| O=C(C1N=C(c2ccc(OCCCO)cc2)N(c2ccccc2)O1)N1CCCCC1 (centres undefined) | 0.377 | -0.769 (inactive) | 1.15 (inactive) | -0.152 (inactive) | -1.35 (inactive) | -0.587 (inactive) | 0.457 (inactive) | 0.15 (inactive) | 0.188 | 0.0761 | 2.64 (inactive) | 0.814 | -0.603 | -3.7 (inactive) | -0.216 (inactive) | 0.153 (inactive) |
| CCCNC(=O)[C@@]1(C)c2ccccc2C(=O)N(c2ccc(C)cn2)[C@H]1c1ccc(CO)cc1 | -0.112 | -0.397 (inactive) | 0.268 (inactive) | -0.281 (inactive) | 0.484 (inactive) | -0.306 (inactive) | -0.398 (inactive) | -0.586 (inactive) | -0.388 | -0.127 | 0.635 (inactive) | 0.386 | 1.01 | -1.63 (inactive) | 0.0068 (inactive) | -0.172 (inactive) |
| CC(C)N1C(=O)C[C@@](C(=O)O)(c2ccc([N+](=O)[O-])cc2)[C@H]1c1ccc(CO)cc1 | -0.847 | -0.717 (inactive) | 0.305 (inactive) | -1.24 (inactive) | 0.0309 (inactive) | 0.196 (inactive) | 0.732 (inactive) | 0.684 (inactive) | 0.191 | -0.169 | 1.04 (inactive) | 0.916 | -0.352 | -2.9 (inactive) | -0.198 (inactive) | -0.0057 (inactive) |
| CCCCC=C[C@@H](NC(=O)OCc1ccccc1Cl)c1ccccc1 | -0.656 | 1.33 (inactive) | -1.19 (inactive) | 0.0518 (inactive) | 0.84 (inactive) | 1.48 (inactive) | -1.32 (inactive) | -0.892 (inactive) | -1.2 | 0.0137 | -0.549 (inactive) | 0.573 | -1.37 | 2.14 (inactive) | 0.663 (inactive) | -0.117 (inactive) |
